These results are taken from PubChem BioAssay (Tox21).

Where “and” joins values, the source holds several entries; their conditions need not be identical. Identical values can stand only once. Unmarked numbers belong to inactive results. Inconclusive results are not listed. Calls of active or inactive are those of the source. Unless noted, calls come from the whole dose curve; as a rule, active = well fitted curve in the direction sought with a large enough effect in the repeat runs; inconclusive = weak or mixed curves; inactive = no such curve, though single readings can be large; an effect the other way counts as inactive or inconclusive.

Assay [1] can be described thus: qHTS assay to identify small molecule agonists of H2AX (AID 1224845; active = well fitted activation curve with a large enough effect in the signal ratio in the repeat runs, not every such curve was filed as active; the % refers to the signal ratio). An outline of the steps:
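Wild-type CHO-K1 cells, plated overnight, exposed 3hr at 37C to 15 concentrations (0.76% DMSO final). Lysed, then HTRF anti-pH2AX (S139) cryptate and anti-H2AX-d2 antibodies, 24 hr room temperature; 665/620 nm emission read.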

Assay [2] can be described thus: qHTS assay to identify small molecule agonists of the hypoxia (HIF-1) signaling pathway (AID 1224846; active = well fitted activation curve with a large enough effect in the signal ratio in the repeat runs, not every such curve was filed as active; the % refers to the signal ratio). An outline of the steps:
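Measured by blue/green FRET after loading CCF4-AM: beta-lactamase expressed from a hypoxia response element in ME-180 cells. Test agents were delivered in DMSO and left 17 hrs; cells had been plated 5 hrs earlier in low-serum (0.5% dialyzed FBS) medium.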
(In general: qHTS replaces the single test concentration by a dilution series.)

Assay [3] is described as follows: qHTS RealTime-Glo MT Cell Viability Assay in HepG2 cells - 24 hour (AID 1224867). Note: nearly all actives have a fitted effect of over 50% in size. Note: potency is the fitted concentration of half-maximal effect. The procedure, abridged:
(§1)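 HepG2 suspension premixed with RealTime-Glo reagents is plated at 600 cells per well and left 5 h at 37 C/5% CO2. Compounds in DMSO then go in, and bioluminescence reflecting viable cell number is recorded over 40 h.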

Assay [4] in a line: A CellTox Green Cytotoxicity Assay to monitor cytotoxicity in HEK293 cells - 0 hour (AID 1224869). Note: nearly all actives have a fitted effect of over 50% in size. An outline of the steps:
(§2)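 Each value comes from one timepoint of a single continuous run in which HEK293 cells with CellTox Green were exposed to compound for up to 40 h at 37 C, dye fluorescence rising with cell death.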

A short description of assay [5]: qHTS RealTime-Glo MT Cell Viability Assay in HepG2 cells - 40 hour (AID 1224870). Note: nearly all actives have a fitted effect of over 50% in size. Note: potency is the fitted concentration of half-maximal effect. The procedure, abridged:
(§3)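 HepG2 cells (600/well) mixed with RealTime-Glo MT reagent, settled 5 h at 37 C/5% CO2 before compound addition. Nonlytic NanoLuc luminescence from viable-cell prosubstrate reduction read repeatedly during 40 h treatment at 37 C.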

Assay [6] is described as follows: A CellTox Green Cytotoxicity Assay to monitor cytotoxicity in HEK293 cells - 40 hour (AID 1224871). Note: nearly all actives have a fitted effect of over 45% in size. Note: potency is the fitted concentration of half-maximal effect. An outline of the steps: as §2
Assay [7] is described as follows: qHTS RealTime-Glo MT Cell Viability Assay in HepG2 cells - 8 hour (AID 1224873). Note: nearly all actives have a fitted effect of over 55% in size. The procedure, abridged:
as §3

Assay [8] is described as follows: A CellTox Green Cytotoxicity Assay to monitor cytotoxicity in HEK293 cells - 24 hour (AID 1224875). Note: nearly all actives have a fitted effect of over 45% in size. Note: potency is the fitted concentration of half-maximal effect. The procedure, abridged: as §2
Assay [9] is described as follows: qHTS RealTime-Glo MT Cell Viability Assay in HepG2 cells - 32 hour (AID 1224877). Note: nearly all actives have a fitted effect of over 55% in size. Note: potency is the fitted concentration of half-maximal effect. An outline of the steps: as §1
Assay [10] is described as follows: A CellTox Green Cytotoxicity Assay to monitor cytotoxicity in HepG2 cells - 24 hour (AID 1224878). Note: nearly all actives have a fitted effect of over 45% in size. Note: potency is the fitted concentration of half-maximal effect. An outline of the steps:
(§4)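 Continuous culture of HepG2 cells with a membrane-impermeant DNA dye; rising fluorescence marks dead cells. Compound exposure lasted up to 40 h at 37 C, with reads every 8 h from 0 h.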

Assay [11] can be described thus: A CellTox Green Cytotoxicity Assay to monitor cytotoxicity in HepG2 cells - 40 hour (AID 1224879). Note: nearly all actives have a fitted effect of over 40% in size. Note: potency is the fitted concentration of half-maximal effect. An outline of the steps: as §4
A short description of assay [12]: A CellTox Green Cytotoxicity Assay to monitor cytotoxicity in HEK293 cells - 32 hour (AID 1224881). Note: nearly all actives have a fitted effect of over 40% in size. Note: potency is the fitted concentration of half-maximal effect. The procedure, abridged:
as §2

The nature of assay [13]: qHTS assay to identify small molecule agonists of H2AX - cell viability counter screen (AID 1224847; calls by dose curve; note: nearly all actives have a fitted effect of over 30% in size; note: potency is the fitted concentration of half-maximal effect; for activity change, negative = cytotoxicity: top concentration of the series differs between compounds). The procedure, abridged: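 We seed wild-type CHO-K1 cells overnight, treat them for 3 hr at 37C with compounds in 15-concentration series, and quantify remaining viability by CellTiter-Glo luminescence.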
Assay [14] is described as follows: qHTS assay to identify small molecule antagonists of the estrogen related receptor (ERR) signaling pathway from Tox21 library (AID 1224848). Note: nearly all actives have a fitted effect of over 50% in size. Note: potency is the fitted concentration of half-maximal effect. An outline of the steps: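 Luminescent reporter read-out (ONE-Glo) from NTP's ERR cell line after 18 h treatment at 37 C with DMSO-dissolved Tox21 compounds; cells pre-plated 6 h beforehand at 2,000 per well.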
The nature of assay [15]: qHTS assay to identify small molecule agonists of the estrogen related receptor (ERR) signaling pathway from Tox21 library (AID 1224849; calls by dose curve; note: nearly all actives have a fitted effect of over 15% in size). To be noted: ERR reporter cell line, ONE-Glo luciferase, 18 h; at 92.4 µM (top of the series) unless noted. An outline of the steps:
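We plated ERR reporter cells, waited 6 h, added compounds in DMSO by pin tool and incubated them 18 h at 37 C. ONE-Glo was then added and luminescence read after 30 min.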

Assay [16] is described as follows: qHTS RealTime-Glo MT Cell Viability Assay in HEK293 cells - 32 hour (AID 1224868). For activity change, negative = cytotoxic: top concentration of the series differs between compounds. Note: nearly all actives have a fitted effect of over 50% in size. Note: potency is the fitted concentration of half-maximal effect. An outline of the steps: (§5)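 Reads taken at 0, 8, 16, 24, 32 and 40 h from the same wells. HEK293 cells (600/well) carried RealTime-Glo reagents from seeding, with compound added after a 5 h settle at 37 C.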
The nature of assay [17]: qHTS RealTime-Glo MT Cell Viability Assay in HEK293 cells - 16 hour (AID 1224872). For activity change, negative = cytotoxicity: top concentration of the series differs between compounds. Note: nearly all actives have a fitted effect of over 50% in size. Note: potency is the fitted concentration of half-maximal effect. An outline of the steps:
as §5

Assay [18] in a line: qHTS RealTime-Glo MT Cell Viability Assay in HEK293 cells - 40 hour (AID 1224874). Note: nearly all actives have a fitted effect of over 50% in size. To be noted: RealTime-Glo luminescence; max response: stronger effect = lower value. An outline of the steps: (§6)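 qHTS format; HEK293 cells with NanoLuc/prosubstrate reagent, 37 C/5% CO2 for 5 h pre-dosing; compounds 23 nL in DMSO; luminescence at each time point reflects viable cells.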
A short description of assay [19]: A CellTox Green Cytotoxicity Assay to monitor cytotoxicity in HepG2 cells - 16 hour (AID 1224876). Note: nearly all actives have a fitted effect of over 45% in size. The procedure, abridged:
as §4

Assay [20] is described as follows: qHTS RealTime-Glo MT Cell Viability Assay in HEK293 cells - 0 hour (AID 1224880). The procedure, abridged:
as §6
% is set by controls: 0 for no effect and ±100 for the full control effect.

Consider `O=S(=O)(O)C(F)(F)C(F)(F)C(F)(F)C(F)(F)F`, for which the Potency entry in assay [1], in assay [3], in assay [4], in [5], in assay [6] and in assay [7] was “inactive” in each case. Further, the Potency entry in [8], in assay [9], in [10], in assay [11] and in assay [12] was “inactive” each time. The call in [2] was inactive.
With `O=C(O)C(F)(F)C(F)(F)C(F)(F)C(F)(F)C(F)(F)C(F)(F)C(F)(F)C(F)(F)C(F)(F)F`, the Potency entry in assay [1], in [13], in assay [14], in assay [3], in [16] and in assay [4] was “inactive” in each case. The Potency result in [17], in assay [7], in [8], in assay [19], in assay [9] and in assay [10] was “inactive” in each case. For the same compound, the Potency entry in assay [11], in assay [20] and in assay [12] was “inactive” in each case. The activity change, positive = activation in assay [15] is 3.44%. Further, the max response in [18] is 1.42%.
Turning to `CC(C)O.CC(C)O.OCCN(CCO)CCO.OCCN(CCO)CCO.[Ti]`, the Potency result in [1], in assay [3], in assay [16], in assay [4], in assay [5] and in [6] was “inactive” each time. The Potency result in [17], in [7], in [8], in [19], in [9] and in assay [10] was “inactive” throughout. In assay [11], the Potency entry is “inactive”. In assay [2], the call was inactive. Besides, the max response in [18] was 16.3%.
Turning to `CCCCC(CC)COP(=O)(Oc1ccccc1)Oc1ccccc1` (centres undefined), the Potency entry in assay [1], in assay [3], in assay [16], in assay [4], in assay [5] and in [6] was “inactive” in each case. The Potency result in [17], in assay [7], in [8], in assay [19], in [9] and in assay [10] was “inactive” throughout. Besides, in assay [11], the Potency entry is “inactive”. Also, the result in assay [2] was inactive. The max response in assay [18] is -24.3%.
On to `C=CC(=O)OCC(C)O` (centres undefined), for which the Potency entry in assay [1], in [13], in [14], in assay [3], in [4] and in [5] was “inactive” in each case. Also, the Potency entry in assay [17], in assay [7], in assay [8], in [19], in [9] and in assay [10] was “inactive” in each case. Further, the Potency result in assay [11] and in [20] was “inactive” in each case. Also, the max response in [18] is 21.2%.
With `NCC(CC(=O)O)c1ccc(Cl)cc1` (centres undefined), the activation (H2AX phosphorylation) in [1] was 0.429% [at 0.582 µM]. The activity change, negative = cytotoxicity in assay [13] is -1.04% [at 0.582 µM]; in [3] it was -0.0323% [at 0.29 µM]; in assay [17] it was 0.531% [at 0.29 µM]; in [20] it was -1.28% [at 0.29 µM]. For the same compound, the activity, negative = inhibition in assay [14] was 4.98% [at 0.349 µM]. The activity change, positive = activation in [15] is 2.78% [at 0.349 µM]. The activity change, negative = cytotoxic in assay [16] is 7.97% [at 0.29 µM]; in assay [5], -1.34% [at 0.29 µM]; in [9], -0.345% [at 0.29 µM]. The cytotoxicity in assay [4] is -11.1% [at 0.29 µM]; in [10] it was -3.56% [at 0.29 µM]. Moreover, the viability change, negative = cytotoxic in [7] is 0.906% [at 0.29 µM]. Besides, the max response in assay [18] is 8.41%. For the same compound, the activity change in [8] is -19.1% [at 0.29 µM, stronger effect = higher value]. Also, the values for the cytotoxicity increase in assay [19], in assay [11] and in assay [12] were -3.17% [at 0.29 µM], -9.33% [at 0.29 µM] and -17.2% [at 0.29 µM], respectively.
Take `C(=NC1CCCCC1)=NC1CCCCC1`: the Potency entry in assay [1], in assay [4], in [19] and in assay [20] was “inactive” in each case. Besides, the Potency in [13] was 25.5 µM (active) and 14.2 µM (active); in assay [14], 13.7 µM (active); in [3], 13.9 µM (active) and 12.3 µM (active); in assay [16], 22 µM (active) and 21.9 µM (active); in assay [5], 12.4 µM (active) and 12.3 µM (active); in assay [6] it was 19.6 µM (active) and 21.9 µM (active). In addition, the Potency in assay [17] was 19.6 µM (active) and 19.5 µM (active); in assay [8], 22 µM (active) and 34.7 µM (active); in assay [9] it was 12.4 µM (active) and 12.3 µM (active); in assay [10], 11 µM (active) and 15.5 µM (active); in assay [11], 9.84 µM (active) and 11 µM (active); in assay [12], 19.6 µM (active) and 24.5 µM (active). Further, in [15], the activity change, positive = activation is -50.9% and -60.1%.
